{"source": "paper PMC4336329", "about": "(PLoS ONE, 2015)", "note": "The whole screen tested about 310,000 compounds, of which about 14,000 (4.5%) showed an effect of 50% or more. Effects have a minus sign here. Shown is part of a subset that was picked to be rich in strong results.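 Further: peak tail current of the secondary pulse compared with the same well before compound.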"}
{"molecular_target": "human ether-à-go-go-related gene (hERG) potassium channel (human, UniProt Q12809)", "sequence (Q12809 whole entry, looked up)": "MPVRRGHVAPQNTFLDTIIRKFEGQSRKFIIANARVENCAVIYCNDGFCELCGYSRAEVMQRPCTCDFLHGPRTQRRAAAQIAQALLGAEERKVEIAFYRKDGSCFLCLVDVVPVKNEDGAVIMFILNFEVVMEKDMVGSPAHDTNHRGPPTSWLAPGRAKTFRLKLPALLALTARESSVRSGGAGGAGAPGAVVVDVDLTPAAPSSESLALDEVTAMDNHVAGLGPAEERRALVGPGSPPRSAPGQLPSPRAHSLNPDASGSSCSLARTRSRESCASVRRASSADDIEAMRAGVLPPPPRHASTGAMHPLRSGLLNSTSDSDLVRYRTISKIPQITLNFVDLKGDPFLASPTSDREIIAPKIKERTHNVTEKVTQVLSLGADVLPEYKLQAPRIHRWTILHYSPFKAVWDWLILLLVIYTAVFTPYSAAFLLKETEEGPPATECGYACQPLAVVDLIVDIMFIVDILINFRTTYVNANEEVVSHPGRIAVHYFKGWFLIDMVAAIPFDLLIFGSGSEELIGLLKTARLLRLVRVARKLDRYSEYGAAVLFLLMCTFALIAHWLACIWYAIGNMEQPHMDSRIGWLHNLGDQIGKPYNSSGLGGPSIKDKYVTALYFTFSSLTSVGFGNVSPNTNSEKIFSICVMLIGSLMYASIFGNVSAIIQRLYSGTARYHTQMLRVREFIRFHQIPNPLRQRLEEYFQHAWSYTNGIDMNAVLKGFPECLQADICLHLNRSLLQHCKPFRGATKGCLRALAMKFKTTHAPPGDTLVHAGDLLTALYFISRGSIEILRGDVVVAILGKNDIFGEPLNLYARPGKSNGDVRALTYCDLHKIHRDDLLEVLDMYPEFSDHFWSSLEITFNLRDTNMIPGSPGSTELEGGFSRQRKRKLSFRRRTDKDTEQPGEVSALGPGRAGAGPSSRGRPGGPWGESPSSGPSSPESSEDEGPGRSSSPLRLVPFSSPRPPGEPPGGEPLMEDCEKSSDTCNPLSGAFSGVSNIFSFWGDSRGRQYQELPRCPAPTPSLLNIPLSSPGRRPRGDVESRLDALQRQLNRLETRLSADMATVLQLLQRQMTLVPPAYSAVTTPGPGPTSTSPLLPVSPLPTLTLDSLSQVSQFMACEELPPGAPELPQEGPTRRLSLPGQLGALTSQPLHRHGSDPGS", "test": "primary screen, population patch clamp on CHO cells stably expressing hERG; higher = less effect of the substance", "units": {"hERG current change (%, negative = inhibition) at 10uM": "%"}}
{"compound": "CC1(C)C(N(O)C(=O)Nc2ccc(Cl)cc2)N(c2ccc(Cl)cc2)C(=O)N1CC(=O)NN", "note": "(centres unmarked)", "hERG current change (%, negative = inhibition) at 10uM": -14.6}
{"compound": "O=C(COc1ncnc2c(Cl)cc(Cl)cc12)NCCC1=CCCCC1", "hERG current change (%, negative = inhibition) at 10uM": 12.4}
{"compound": "O=C(CSCc1ccccc1)Nc1ccc2c(c1)OCO2", "hERG current change (%, negative = inhibition) at 10uM": 7.4}
{"compound": "COc1cccc(NC(=O)CN2CCN(S(=O)(=O)c3ccc(F)cc3)CC2)c1", "hERG current change (%, negative = inhibition) at 10uM": -23.1}
{"compound": "COc1ccc(CN2CCC(Cc3ccccc3)CC2)c(C)c1C", "hERG current change (%, negative = inhibition) at 10uM": -23}
{"compound": "CC1CN(CCCCSc2ccc(Cl)cc2)CC(C)O1.O=C(O)C(=O)O", "note": "(centres unmarked)", "hERG current change (%, negative = inhibition) at 10uM": -31.6}
{"compound": "COc1ccc(C(CNC(=O)c2ccc(-c3cccc(C(F)(F)F)c3)o2)N2CCOCC2)cc1", "note": "(centres unmarked)", "hERG current change (%, negative = inhibition) at 10uM": -6.09}
{"compound": "Cc1ccc(C(C)C)c(OCC(O)CN2CCc3ccccc3C2)c1.Cl", "note": "(centres unmarked)", "hERG current change (%, negative = inhibition) at 10uM": -65}
{"compound": "COc1ccc(-c2cc(C(=O)NCCCN3CCCC3=O)c3ccccc3n2)cc1OC", "hERG current change (%, negative = inhibition) at 10uM": -64.7}
{"compound": "COc1ccc(C(=O)Nc2cccc(S(C)(=O)=O)c2)cc1OC", "hERG current change (%, negative = inhibition) at 10uM": 6.89}
{"compound": "CCCn1nc(C(=O)OCC(=O)Nc2cccc(OC)c2)c2ccccc2c1=O", "hERG current change (%, negative = inhibition) at 10uM": 3.96}
{"compound": "CC12CCC(C(=O)Nc3nc4ccc(Br)cc4s3)(OC1=O)C2(C)C", "note": "(centres unmarked)", "hERG current change (%, negative = inhibition) at 10uM": -2.78}
{"compound": "Fc1ccc(-c2csc(-c3ccc(C4SCCS4)cc3)n2)cc1F", "hERG current change (%, negative = inhibition) at 10uM": 4.89}
{"compound": "CCn1c(NN)nc2sc3c(c2c1=O)CCC3", "hERG current change (%, negative = inhibition) at 10uM": 17.5}
{"compound": "COc1ccc(S(=O)(=O)N2CCN(c3ccc4nnc(-c5ccc(F)cc5)n4n3)CC2)cc1", "hERG current change (%, negative = inhibition) at 10uM": -19.4}
{"compound": "CCc1cc(=O)oc2cc(C)cc(OCC(=O)NCc3cccnc3)c12", "hERG current change (%, negative = inhibition) at 10uM": -31.5}
{"compound": "O=C(c1ccccc1[N+](=O)[O-])N1CCCN(C(=O)c2ccccc2[N+](=O)[O-])CC1", "hERG current change (%, negative = inhibition) at 10uM": -14.8}
{"compound": "O=C(CCCn1c(=S)[nH]c2ccsc2c1=O)Nc1ccc2c(c1)OCO2", "hERG current change (%, negative = inhibition) at 10uM": 17.2}
{"compound": "C/C(=N/NC(=O)CSc1ccccn1)c1ccc([N+](=O)[O-])cc1", "hERG current change (%, negative = inhibition) at 10uM": -64.2}
{"compound": "O=C(CSc1ncnc2[nH]ncc12)Nc1nc(-c2ccc(F)c(F)c2)cs1", "hERG current change (%, negative = inhibition) at 10uM": 44.7}
{"compound": "CCC(C)(C)NC(=O)c1ccc2c(c1)S(=O)(=O)c1ccccc1C2=O", "hERG current change (%, negative = inhibition) at 10uM": -16.8}
{"compound": "O=[N+]([O-])c1cccnc1N1CCCCC1", "hERG current change (%, negative = inhibition) at 10uM": 5.7}
{"compound": "Cn1c(CNc2ccccn2)c(C#N)c2ccccc21", "hERG current change (%, negative = inhibition) at 10uM": -6.94}
